According to PubChem BioAssay (NCI):
About 83,000 compounds went through this panel and 20% of them were active in at least one assay; those are over-represented in the sample as a whole.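 Plates (96-well) were seeded with cells, treated with compound at one concentration, and incubated for 48 hours before percent growth was determined.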 A number with no mark means an inactive call. The source made the active and inactive calls. Rule for the calls: active = growth percent below 10; inactive = the rest.

Legend:
Test in all cases: NCI-60 one-dose screen, 48 h (100 = growth as untreated, 0 = no growth, -100 = all killed)
Conditions in all cases: 10 µM unless noted
NCI-H23 lung = system: NCI-H23 lung
NCI-H226 lung = system: NCI-H226 lung
NCI-H322M lung = system: NCI-H322M lung
HOP-62 NSCLC = system: HOP-62 NSCLC
NCI-H460 lung = system: NCI-H460 lung
HOP-92 NSCLC = system: HOP-92 NSCLC
A549/ATCC NSCLC = system: A549/ATCC NSCLC
786-0 renal = system: 786-0 renal
COLO 205 colon = system: COLO 205 colon

| Compound | growth (NCI-H23 lung) | growth (NCI-H226 lung) | growth (NCI-H322M lung) | growth (HOP-62 NSCLC) | growth (NCI-H460 lung) | growth (HOP-92 NSCLC) | growth (A549/ATCC NSCLC) | growth (786-0 renal) | growth (COLO 205 colon) |
| --- | --- | --- | --- | --- | --- | --- | --- | --- | --- |
| O=C1C(=O)/C(=C/c2ccccc2)CCCCCC/C1=C/c1ccccc1 | 42.3% | 101% | 94.5% | 10.3% | 90.4% | 90.3% | 86.1% | 86.6% | 99.6% |
| O=C(Nc1ccccc1S)c1ccccc1 | 93.3% | 103% | 103% | 120% | 98.7% | 109% | 93.8% | 109% | 119% |
| Cc1ccc(N/N=C(/C(=O)c2ccc(Cl)cc2)c2nc(C)cc(=O)[nH]2)cc1 | 111% | 107% | 106% | 94.2% | 105% | 91% | 100% | 82.9% | 116% |
| O=C(CNC(=O)c1cccc2ccccc12)Nc1ccccc1Cc1ccccc1 | 52.1% [5 µM] | 72.3% [5 µM] | 78.4% [5 µM] | 36.4% [5 µM] | 17.9% [5 µM] | 53.5% [5 µM] | 27% [5 µM] | 45.3% [5 µM] | 29.4% [5 µM] |
| CC(NNC(=S)N1CCCCCC1)c1ccc2ccccc2n1 (stereo unspecified) | 60.9% | 45.3% | 27.2% | 42.7% | 12.5% | 65.7% | 13.9% | 40% | 20.1% |
| CN(C)CCCN=c1cc2c(=O)n(CCCN(C)C)c(=O)c3c(NCCCN(C)C)cc4c(O)n(CCCN(C)C)c(=O)c1c4c3-2 | 21.1% | -33.2% (active) | -26.9% (active) | -11.4% (active) | -43.5% (active) | -0.168% (active) | -30.8% (active) | -47.5% (active) | -56.6% (active) |
| Cc1ccc2nc(SCC(=O)Nc3ccc(-c4nc5ccccc5s4)c(Cl)c3)[nH]c2c1 | 109% | 98.7% | 101% | 114% | 116% | 98% | 98.3% | 98.1% | 107% |
| Cc1cc(=O)[nH]c(/C(=N/Nc2ccccc2)C(=O)c2ccc(Cl)cc2)n1 | 105% | 109% | 107% | 104% | 109% | 88.7% | 92.5% | 82.2% | 106% |
| N#Cc1c(-c2ccccc2)cc(-c2ccccc2)n(CC(=O)O)c1=O | 70.2% | 75.2% | 96.9% | 53.8% | 40.7% | 61.7% | 51.9% | 62.9% | 68.4% |
| N[C@H](CS)C(=O)O | 102% | 105% | 83.8% | 101% | 103% | 86.4% | 99.5% | 105% | 120% |
| Cc1[nH]ccc2cc3nc4ccccc4c3cc12 | 39.4% | 27.2% | 19.2% | 34.4% | 8.56% (active) | 31.9% | 14.6% | 44.7% | -5.37% (active) |
| CC[C@@H](C)/C=C(C)/C=C/C(O)=C1\C(=O)N[C@@H](Cc2ccc(OC(=O)[C@@](OC)(c3ccccc3)C(F)(F)F)cc2)C1=O | 99.2% | 104% | 91% | 110% | 79.8% | 41.5% | 97.2% | 90.8% | 118% |
| O=C1C(=O)c2c(nc3ccc(Cl)cn23)-c2ccccc21 | -45.4% (active) | -53.9% (active) | -92.1% (active) | -87.9% (active) | -100% (active) | -79.8% (active) | -80.8% (active) | -100% (active) | -100% (active) |
| COc1ccc(-c2cnc(SCC(=O)Nc3ccc(-c4nc5ccccc5s4)cc3)n2-c2ccc(OC)cc2)cc1 | 101% | 105% | 102% | 106% | 110% | 93.6% | 101% | 102% | 112% |
| O=C1NC(=O)/C(=C\c2ccco2)S1 | 101% | 95.8% | 111% | 90.7% | 105% | 87% | 108% | 99% | 91.4% |
| Cc1n(Cc2ccc3ccccc3c2)cc[n+]1Cc1ccc2ccccc2c1 | 5.53% (active) | 19% | 48.9% | 18% | 9.12% (active) | -20.3% (active) | 42.3% | 34% | -57.2% (active) |
| Nc1ccccc1C#Cc1ccccc1C#Cc1ccc(OCCCCCCOc2ccc(C#Cc3ccccc3C#Cc3ccccc3N)cc2)cc1 | 95.3% | 99.6% | 106% | 93.9% | 114% | 88.8% | 106% | 89.8% | 96.7% |
| COc1cc2c(cc1OC)C(CC1(O)CCCCC1)N(S(=O)(=O)c1ccc(C)cc1)CC2 (stereo unspecified) | 29.3% [100 µM] | 57.6% [100 µM] | 57.8% [100 µM] | 79.3% [100 µM] | 8.16% [100 µM] (active) | -10.6% [100 µM] (active) | 20.9% [100 µM] | 29.7% [100 µM] | 1.18% [100 µM] (active) |
| CCOC(=O)/C(=C/CC/C(C)=C/CC/C(C)=C/CCc1ccoc1)CC(=O)N1CCCCC1 | 66.4% | 73% | -91.8% (active) | 86% | -56.4% (active) | -11.2% (active) | 5.91% (active) | 86.3% | 1.9% (active) |
| Cc1cccc2nnc(-c3ccccc3)n12 | 104% | 106% | 104% | 125% | 108% | 105% | 94.4% | 94.8% | 118% |
| COc1cc(-c2n[nH]nc2-c2ccccn2)cc(OC)c1OC | 98.2% | 90.3% | 95.8% | 97.5% | 104% | 86.3% | 65.6% | 96.4% | 119% |
| O=[N+]([O-])c1ccc(N=Nc2c(Cl)cc(O)cc2Cl)cc1 | -23.4% (active) | 10.3% | -11.9% (active) | 4.04% (active) | -4.31% (active) | 3.34% (active) | 16.4% | -20.1% (active) | 35.2% |
| C/C(=C\CCc1ccsc1)CC/C=C(\C)CCCN1CCSCC1 | 89.6% | 91.3% | 78.3% | 99% | 76.9% | 73.3% | 67.5% | 102% | 85.6% |
| COc1ccc2nc(NC(=O)CN3CCn4c(nnc4C(F)(F)F)C3)sc2c1 | 91.6% | 92.2% | 98.5% | 88.1% | 99.5% | 101% | 88.4% | 96.9% | 109% |
| Nc1ncnc2c1CN(Cc1ccccc1)CC2 | 98.3% | 113% | 117% | 106% | 107% | 87.5% | 90.3% | 101% | 115% |
| Cc1csc(C#Cc2cncc(O)c2)n1 | 111% | 109% | 113% | 110% | 121% | 121% | 108% | 105% | 105% |
| CCCc1n(Cc2ccc3ccccc3c2)cc[n+]1Cc1ccc2ccccc2c1 | -28.2% (active) | 0.228% (active) | 23.2% | 5.82% (active) | 3.26% (active) | -38.3% (active) | 31.6% | 9.55% (active) | -66.9% (active) |
| COc1cc(C2CC(c3ccc(C)cc3)=NN2C=O)ccc1OCCN(C)C (stereo unspecified) | 106% | 86.4% | 94.3% | 87.9% | 99% | 77.7% | 84.6% | 101% | 95.8% |
| c1cc[n+](Cc2ccnc3ccccc23)cc1 | 123% | 93.9% | 111% | 94.1% | 106% | 47.9% | 107% | 107% | 104% |
